Targets with a hit are over-represented here; the source holds about 7,900 in all. About 0.6% of all pairs of compound and target were hits. Unmarked numbers belong to inactive results.

Sequence of UniProt Q9Y4E8 (Q9Y4E8 whole entry, looked up): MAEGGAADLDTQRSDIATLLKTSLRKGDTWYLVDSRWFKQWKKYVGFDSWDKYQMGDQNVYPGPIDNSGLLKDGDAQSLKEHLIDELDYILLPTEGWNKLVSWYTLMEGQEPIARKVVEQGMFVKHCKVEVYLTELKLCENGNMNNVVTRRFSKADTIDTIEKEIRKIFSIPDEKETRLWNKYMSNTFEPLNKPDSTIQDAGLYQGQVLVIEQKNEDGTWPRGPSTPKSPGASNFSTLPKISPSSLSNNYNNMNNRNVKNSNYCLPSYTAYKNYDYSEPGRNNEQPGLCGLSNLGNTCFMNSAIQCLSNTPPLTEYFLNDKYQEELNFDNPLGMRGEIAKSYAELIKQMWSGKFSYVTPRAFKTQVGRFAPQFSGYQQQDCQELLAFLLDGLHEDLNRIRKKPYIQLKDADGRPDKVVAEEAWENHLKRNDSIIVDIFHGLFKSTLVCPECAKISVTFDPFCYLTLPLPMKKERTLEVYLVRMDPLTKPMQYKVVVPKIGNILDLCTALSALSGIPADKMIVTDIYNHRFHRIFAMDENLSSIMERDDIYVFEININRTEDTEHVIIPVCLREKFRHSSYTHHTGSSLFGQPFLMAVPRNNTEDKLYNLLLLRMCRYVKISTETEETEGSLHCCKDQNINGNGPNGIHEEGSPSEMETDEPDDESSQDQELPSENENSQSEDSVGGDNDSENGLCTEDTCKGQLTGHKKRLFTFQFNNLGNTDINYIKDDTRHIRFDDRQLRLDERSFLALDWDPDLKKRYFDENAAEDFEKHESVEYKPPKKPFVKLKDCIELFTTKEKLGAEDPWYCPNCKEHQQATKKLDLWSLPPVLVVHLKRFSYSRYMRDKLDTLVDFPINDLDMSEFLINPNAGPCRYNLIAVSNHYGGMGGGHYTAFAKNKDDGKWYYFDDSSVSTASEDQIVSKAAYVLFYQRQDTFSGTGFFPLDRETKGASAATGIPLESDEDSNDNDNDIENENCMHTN
Sequence of UniProt P51809 (P51809 whole entry, looked up): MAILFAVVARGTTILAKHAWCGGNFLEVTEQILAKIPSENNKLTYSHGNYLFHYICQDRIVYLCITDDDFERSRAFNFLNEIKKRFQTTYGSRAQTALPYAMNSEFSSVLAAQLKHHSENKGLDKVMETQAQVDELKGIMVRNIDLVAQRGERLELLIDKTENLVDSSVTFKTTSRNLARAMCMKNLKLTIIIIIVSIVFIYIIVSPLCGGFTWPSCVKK
Sequence of UniProt Q8TBZ6 (Q8TBZ6 whole entry, looked up): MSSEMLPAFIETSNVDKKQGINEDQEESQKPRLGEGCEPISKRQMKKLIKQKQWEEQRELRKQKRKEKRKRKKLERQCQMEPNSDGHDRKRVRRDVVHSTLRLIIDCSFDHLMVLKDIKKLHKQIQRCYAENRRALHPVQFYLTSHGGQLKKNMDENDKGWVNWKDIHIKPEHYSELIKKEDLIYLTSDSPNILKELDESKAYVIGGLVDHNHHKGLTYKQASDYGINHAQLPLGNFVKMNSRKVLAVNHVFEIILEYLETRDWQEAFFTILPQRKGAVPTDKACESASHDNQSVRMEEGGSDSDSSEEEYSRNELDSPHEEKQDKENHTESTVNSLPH
Sequence of UniProt Q9Y385 (Q9Y385 whole entry, looked up): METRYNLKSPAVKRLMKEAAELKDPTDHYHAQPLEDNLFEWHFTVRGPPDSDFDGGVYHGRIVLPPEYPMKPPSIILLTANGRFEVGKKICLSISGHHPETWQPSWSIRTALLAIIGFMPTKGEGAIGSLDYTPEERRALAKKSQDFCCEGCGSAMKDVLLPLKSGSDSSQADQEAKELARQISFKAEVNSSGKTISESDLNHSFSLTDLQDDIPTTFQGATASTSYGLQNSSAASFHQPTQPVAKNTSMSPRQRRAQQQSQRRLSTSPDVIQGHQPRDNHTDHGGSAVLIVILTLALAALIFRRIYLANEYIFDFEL
Sequence of UniProt Q8N1B4 (Q8N1B4 whole entry, looked up): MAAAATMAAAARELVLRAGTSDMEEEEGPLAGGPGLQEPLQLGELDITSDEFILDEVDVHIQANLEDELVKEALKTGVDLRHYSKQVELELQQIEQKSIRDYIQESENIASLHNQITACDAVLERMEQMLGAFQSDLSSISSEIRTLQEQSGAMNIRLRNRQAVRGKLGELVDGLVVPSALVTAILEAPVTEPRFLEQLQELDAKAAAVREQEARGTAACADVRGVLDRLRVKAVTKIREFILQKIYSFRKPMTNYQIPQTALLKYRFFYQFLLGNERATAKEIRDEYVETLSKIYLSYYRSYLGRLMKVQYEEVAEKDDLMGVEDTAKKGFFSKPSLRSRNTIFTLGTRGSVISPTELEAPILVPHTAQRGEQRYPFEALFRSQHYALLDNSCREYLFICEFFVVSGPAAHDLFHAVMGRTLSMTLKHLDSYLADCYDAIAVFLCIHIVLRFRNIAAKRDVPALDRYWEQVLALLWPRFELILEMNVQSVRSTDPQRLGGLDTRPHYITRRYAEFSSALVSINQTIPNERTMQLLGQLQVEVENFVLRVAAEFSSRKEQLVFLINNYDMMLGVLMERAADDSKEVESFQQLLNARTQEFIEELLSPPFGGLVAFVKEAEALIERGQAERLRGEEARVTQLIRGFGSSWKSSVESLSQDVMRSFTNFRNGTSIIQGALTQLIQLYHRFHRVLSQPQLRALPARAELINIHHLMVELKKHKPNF
Sequence of UniProt Q6NUQ4 (Q6NUQ4 whole entry, looked up): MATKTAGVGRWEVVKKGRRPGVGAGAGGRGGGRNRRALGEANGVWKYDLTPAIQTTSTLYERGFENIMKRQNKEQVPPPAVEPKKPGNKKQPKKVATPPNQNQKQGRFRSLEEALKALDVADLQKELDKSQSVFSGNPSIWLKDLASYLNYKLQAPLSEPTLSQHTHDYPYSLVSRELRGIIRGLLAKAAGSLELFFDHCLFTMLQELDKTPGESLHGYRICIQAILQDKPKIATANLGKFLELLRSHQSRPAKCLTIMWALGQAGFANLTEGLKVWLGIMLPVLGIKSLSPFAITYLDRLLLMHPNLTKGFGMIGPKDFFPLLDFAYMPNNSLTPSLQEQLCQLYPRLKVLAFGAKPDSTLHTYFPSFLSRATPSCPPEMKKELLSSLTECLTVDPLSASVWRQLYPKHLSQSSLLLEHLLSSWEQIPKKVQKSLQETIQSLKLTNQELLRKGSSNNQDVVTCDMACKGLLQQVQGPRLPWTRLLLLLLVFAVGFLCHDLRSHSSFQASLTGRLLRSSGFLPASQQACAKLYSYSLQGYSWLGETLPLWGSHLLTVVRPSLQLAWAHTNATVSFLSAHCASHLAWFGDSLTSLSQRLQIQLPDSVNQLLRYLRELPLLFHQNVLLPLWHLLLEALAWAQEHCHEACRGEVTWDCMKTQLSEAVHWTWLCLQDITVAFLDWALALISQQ
Sequence of UniProt O75674 (O75674 whole entry, looked up): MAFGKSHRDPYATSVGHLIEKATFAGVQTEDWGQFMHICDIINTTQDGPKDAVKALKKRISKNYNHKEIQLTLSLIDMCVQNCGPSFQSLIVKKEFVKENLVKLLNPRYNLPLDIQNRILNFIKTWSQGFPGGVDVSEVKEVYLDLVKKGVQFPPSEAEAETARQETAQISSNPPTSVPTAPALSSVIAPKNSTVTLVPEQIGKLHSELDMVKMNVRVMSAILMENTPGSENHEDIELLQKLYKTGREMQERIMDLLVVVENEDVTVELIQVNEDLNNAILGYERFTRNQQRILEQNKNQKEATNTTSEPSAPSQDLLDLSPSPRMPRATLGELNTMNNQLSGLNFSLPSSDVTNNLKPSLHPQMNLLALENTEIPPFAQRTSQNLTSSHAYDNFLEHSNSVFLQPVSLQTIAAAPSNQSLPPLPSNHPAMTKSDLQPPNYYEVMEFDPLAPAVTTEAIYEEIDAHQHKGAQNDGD
Sequence of UniProt P12956 (P12956 whole entry, looked up): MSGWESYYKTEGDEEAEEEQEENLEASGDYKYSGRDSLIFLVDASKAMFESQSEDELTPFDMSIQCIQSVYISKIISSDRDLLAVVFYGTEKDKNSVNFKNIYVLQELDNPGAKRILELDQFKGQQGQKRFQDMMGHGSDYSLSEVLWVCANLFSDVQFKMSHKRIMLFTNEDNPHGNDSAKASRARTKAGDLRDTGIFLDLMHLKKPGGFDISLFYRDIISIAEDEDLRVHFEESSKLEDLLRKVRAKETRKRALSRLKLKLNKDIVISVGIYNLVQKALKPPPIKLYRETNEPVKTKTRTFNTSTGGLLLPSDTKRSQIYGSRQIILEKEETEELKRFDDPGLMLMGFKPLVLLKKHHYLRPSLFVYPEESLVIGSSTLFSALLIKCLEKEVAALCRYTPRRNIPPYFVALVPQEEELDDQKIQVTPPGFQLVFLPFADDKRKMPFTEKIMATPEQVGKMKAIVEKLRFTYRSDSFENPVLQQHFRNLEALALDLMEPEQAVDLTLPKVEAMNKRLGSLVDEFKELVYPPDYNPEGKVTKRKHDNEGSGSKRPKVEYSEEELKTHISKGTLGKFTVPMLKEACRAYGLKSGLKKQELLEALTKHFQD
Sequence of UniProt Q15629 (Q15629 whole entry, looked up): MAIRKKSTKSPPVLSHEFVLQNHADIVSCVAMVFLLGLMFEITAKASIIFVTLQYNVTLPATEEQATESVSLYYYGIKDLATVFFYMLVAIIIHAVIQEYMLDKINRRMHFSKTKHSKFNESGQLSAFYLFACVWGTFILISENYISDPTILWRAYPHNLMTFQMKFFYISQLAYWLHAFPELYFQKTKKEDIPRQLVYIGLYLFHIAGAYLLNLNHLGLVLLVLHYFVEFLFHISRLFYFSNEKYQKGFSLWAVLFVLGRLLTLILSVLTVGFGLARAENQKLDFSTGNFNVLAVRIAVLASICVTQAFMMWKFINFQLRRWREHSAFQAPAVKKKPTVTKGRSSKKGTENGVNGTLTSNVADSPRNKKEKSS
Sequence of UniProt P02585 (P02585 whole entry, looked up): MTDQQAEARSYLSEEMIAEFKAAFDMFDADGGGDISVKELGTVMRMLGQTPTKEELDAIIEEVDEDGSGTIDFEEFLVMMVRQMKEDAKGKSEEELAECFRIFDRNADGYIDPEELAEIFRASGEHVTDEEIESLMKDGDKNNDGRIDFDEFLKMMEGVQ

Compound in one test: C#Cc1cccc(Nc2ncnc3cc(OCCOC)c(OCCOC)cc23)c1 [erlotinib]
Kind of test: log2 fold change, soluble protein after heating vs DMSO (PISA); higher = thermal stabilisation; K562 cells, 10 uM, 30 min; active = over 0.2 and 3.5 SD of the protein, either way, in both replicates (recomputed). In a few lines: (§1)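 Values are thermal stability changes relative to control samples and are taken from duplicates. They are stated as log2 fold changes. Before quantification by TMTpro 16plex LC-MS/MS with equalised channel sums, K562 cells at 2×10^6 cells/mL were treated with 10 μM compound for 30 min, heated in aliquots for 3 min across 48°C-58°C, pooled, extracted in PBS with 0.5% NP-40 at 4°C, and centrifuged at 21,000xg for 90 min to give the soluble supernatant.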
As for VPS72 isoform 2 (UniProt Q15906), the log2 fold change was -0.017.
For UBE2J1 (UniProt Q9Y385), the log2 fold change was 0.053.
On to WDR43 (UniProt Q15061), for which the log2 fold change is 0.001.
Regarding UCHL5 isoform 3 (UniProt Q9Y5K5), the log2 fold change is 0.047.
With TMEM161A (UniProt Q9NX61), the log2 fold change was 0.017.
As for VPS50 (UniProt Q96JG6), the log2 fold change is 0.008.
Same read-out and setting: the value for XRCC6 (UniProt P12956) was 0.025.
On to WRB (UniProt O00258), for which the log2 fold change is -0.02.
The same measure, in the same setting: the value for TMEM214 (UniProt Q6NUQ4) was -0.068; that for TOM1 isoform 2 (UniProt O60784) was 0.012.
For UBE3D (UniProt Q7Z6J8), the log2 fold change is -0.014.
As for TOE1 (UniProt Q96GM8), the log2 fold change is -0.029.
Consider TRMT2A (UniProt Q8IZ69), for which the log2 fold change was 0.
On the same count and under the same terms, the value for VAMP7 (UniProt P51809) was -0.02.
As for VTA1 (UniProt Q9NP79), the log2 fold change was -0.05.
As for VPS41 (UniProt P49754), the log2 fold change was -0.022.
Turning to TMEM208 (UniProt Q9BTX3), the log2 fold change is -0.021.
For the target USP14 (UniProt P54578), the log2 fold change is -0.027.
On to TRIM4 (UniProt Q9C037), for which the log2 fold change was 0.004.
In the case of TMEM41A (UniProt Q96HV5), the log2 fold change is 0.013.
As to TRAM1 (UniProt Q15629), the log2 fold change is 0.059.
Consider USP15 (UniProt Q9Y4E8), for which the log2 fold change was 0.026.
Regarding TNNC2 (UniProt P02585), the log2 fold change was 0.035.
Same read-out and setting: the value for VPS52 (UniProt Q8N1B4) was 0.019; that for TRAPPC6B (UniProt Q86SZ2) was 0.026; that for WDR7 (UniProt Q9Y4E6) was 0.06.
Consider TMEM189-UBE2V1 (UniProt I3L0A0), for which the log2 fold change is -0.014.
TTI1 (UniProt O43156): the log2 fold change was -0.078.
Take WASHC2A (UniProt Q641Q2): the log2 fold change is 0.008.
The same measure, in the same setting: the value for TSG101 (UniProt Q99816) was 0.022; that for TRMT10A (UniProt Q8TBZ6) was -0.01.
Turning to WARS2 (UniProt Q9UGM6), the log2 fold change was 0.069.
Consider UBE2Q1 (UniProt Q7Z7E8), for which the log2 fold change is 0.058.
On to VPS53 isoform 4 (UniProt Q5VIR6), for which the log2 fold change was 0.06.
For the target TOM1L1 (UniProt O75674), the log2 fold change was 0.019.
As to UBC (UniProt P0CG48), the log2 fold change is -0.007.

Compound in another test: C/C(=N\NC(=O)C1=CC(=CC=C1)S(=O)(=O)N2CCOCC2)/C3=C(C=CC(=C3)Cl)O
The description is as above. In short, it runs like this: as §1
As to VPS72 isoform 2 (UniProt Q15906), the log2 fold change is -0.062.
UBE2J1 (UniProt Q9Y385): the log2 fold change was 0.063.
The same measure, in the same setting: the value for WDR43 (UniProt Q15061) was -0.003; that for UCHL5 isoform 3 (UniProt Q9Y5K5) was 0.106.
As for TMEM161A (UniProt Q9NX61), the log2 fold change was 0.088.
Still for that read-out and setting: the figure for VPS50 (UniProt Q96JG6) is 0.094; for XRCC6 (UniProt P12956) it is 0.103; for WRB (UniProt O00258) it is 0.012.
With TMEM214 (UniProt Q6NUQ4), the log2 fold change is 0.016.
As to TOM1 isoform 2 (UniProt O60784), the log2 fold change is 0.014.
UBE3D (UniProt Q7Z6J8): the log2 fold change was -0.018.
On to TOE1 (UniProt Q96GM8), for which the log2 fold change is -0.151.
As for TRMT2A (UniProt Q8IZ69), the log2 fold change was 0.069.
Consider VAMP7 (UniProt P51809), for which the log2 fold change was 0.003.
Turning to VTA1 (UniProt Q9NP79), the log2 fold change is 0.124.
Turning to VPS41 (UniProt P49754), the log2 fold change was 0.076.
For TMEM208 (UniProt Q9BTX3), the log2 fold change was 0.032.
The same measure, in the same setting: the figure for USP14 (UniProt P54578) is 0.03.
The same measure, in the same setting: the value for TRIM4 (UniProt Q9C037) was 0.031; that for TMEM41A (UniProt Q96HV5) was 0.046.
Turning to TRAM1 (UniProt Q15629), the log2 fold change was 0.016.
The same measure, in the same setting: the figure for USP15 (UniProt Q9Y4E8) is 0.078; for TNNC2 (UniProt P02585) it is -0.007.
Turning to VPS52 (UniProt Q8N1B4), the log2 fold change was 0.048.
For TRAPPC6B (UniProt Q86SZ2), the log2 fold change was 0.07.
For WDR7 (UniProt Q9Y4E6), the log2 fold change is 0.074.
Consider TMEM189-UBE2V1 (UniProt I3L0A0), for which the log2 fold change was 0.025.
With TTI1 (UniProt O43156), the log2 fold change was 0.115.
In the case of WASHC2A (UniProt Q641Q2), the log2 fold change is -0.026.
In the case of TSG101 (UniProt Q99816), the log2 fold change was 0.054.
Turning to TRMT10A (UniProt Q8TBZ6), the log2 fold change was 0.044.
The same measure, in the same setting: the value for WARS2 (UniProt Q9UGM6) was -0.016; that for UBE2Q1 (UniProt Q7Z7E8) was 0.006.
The same measure, in the same setting: the value for VPS53 isoform 4 (UniProt Q5VIR6) was 0.094; that for TOM1L1 (UniProt O75674) was -0.009; that for UBC (UniProt P0CG48) was -0.021.
